Mtb betalactam – beta-lactam sensitization of Mtb H37Rv, H37Rv | inhibition, % at 25 µM | hit rate 0.27% among 330,000 | M. tuberculosis H37Rv growth with meropenem, percent inhibition; call rule not given here;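 note: growth measured after seven days incubation then overnight dye step; 0% = bacteria only wells and 100% = bacteria with antibiotic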
UGM FP inh – M. tuberculosis UGM enzyme inhibitors, primary screen, biochemical, fluorescence polarization, single point; UDP-galactopyranose mutase (Mycobacterium tuberculosis (strain ATCC 25618 / H37Rv)), …; purified UGM, fluorescence polarization probe displacement; inhibition, % at 10 µM; hit rate 0.06% among 320,000; in the data active = inhibition above about 10%, passing the limit was not always enough
Rv3671c protease – Rv3671c serine protease inhibitors, primary screen, biochemical, fluorescence polarization, M. tuberculosis H37Rv; hit rate 0.048% among 320,000; inhibition, % at 5.96 µM; AID 2606, 2010; P9WHR9; in the data active = inhibition above about 38%;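 note: extracellular domain of Rv3671c used as enzyme; 0% = enzyme with DMSO and 100% = no enzyme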
Target sequence (P9WHR9 whole entry, looked up, the tested form may be a part): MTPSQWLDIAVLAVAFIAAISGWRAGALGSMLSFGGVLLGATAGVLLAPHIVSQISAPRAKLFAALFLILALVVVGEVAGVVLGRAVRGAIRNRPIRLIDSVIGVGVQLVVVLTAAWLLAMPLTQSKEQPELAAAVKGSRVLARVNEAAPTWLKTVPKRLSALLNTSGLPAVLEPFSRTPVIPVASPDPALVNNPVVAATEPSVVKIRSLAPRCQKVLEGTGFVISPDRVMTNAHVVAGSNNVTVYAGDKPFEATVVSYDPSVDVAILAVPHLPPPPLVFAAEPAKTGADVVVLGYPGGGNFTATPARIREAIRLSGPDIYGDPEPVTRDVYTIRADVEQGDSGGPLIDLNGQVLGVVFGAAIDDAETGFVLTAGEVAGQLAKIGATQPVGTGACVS
SSB-PriA inh – inhibitors of Klebsiella pneumoniae PriA binding to SSB C-terminal tail, primary screen, biochemical, AlphaScreen; AlphaScreen SSBct-PriA binding, biotinylated peptide; inhibition, % at 33 µM; hit rate 0.6% among 430,000; in the data active = inhibition mostly above about 37%, no sharp cut-off; inactive = mostly below about 20%;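 note: plate controls were negative control peptide for no effect and reference peptide for full effect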
RecA intein inh – Mtb RecA intein splicing inhibitors, primary screen, biochemical, fluorescence, HTS. AID 2221, 2009. Protein RecA (Mycobacterium tuberculosis (strain ATCC 25618 / H37Rv)), P9WHJ3. cell-free RecA intein splicing. inhibition, % (test concentration not listed). hit rate 0.75% among 290,000; in the data active = inhibition above about 30%;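 note: 0% = vehicle wells and 100% = reference inhibitor control wells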
* hit, by the source's call; ? = inconclusive; . = no result given; ! = repeats disagree. The list is not random: actives were taken first. Their share in the collection is about 1.1%.

SMILES | Mtb betalactam | UGM FP inh | Rv3671c protease | SSB-PriA inh | RecA intein inh
CS(=O)(=O)c1ccc(CC(=O)Nc2nnc(-c3ccccc3Cl)o2)cc1 | . | . | . | -7 | .
Cc1cc(O[C@H]2CCN(C(=O)c3cccc(OCc4ccccc4)c3)C2)cc(=O)o1 | . | . | . | 0 | .
CCN(CC)C(=O)CC(c1ccc(N(C)C)cc1)c1c(OC)cc(OC)c2ccc(=O)oc12 (stereo unspecified) | 2 | 1 | 3 | 13 | -2
O=C(Nc1nnc(-c2ccc(Br)cc2)o1)c1ccc(Cl)s1 | . | . | . | -9 | .
Cc1ccc(NC(=S)NNC(=O)c2ccc(N3CCOCC3)c([N+](=O)[O-])c2)cc1Cl | 13 | -1 | -1 | 38* | 6
CCN1CCCc2cc(CCNC(=O)c3ccc4c(c3)OCO4)ccc21 | . | . | . | 65* | .
CCOc1cc(C=NN=C(N)c2nonc2N)cc(Br)c1OCc1cccc2ccccc12 | . | . | . | 2 | .
C[C@H](NC(=O)OC(C)(C)C)C(=O)Nc1cnn(C2CCOCC2)c1 | . | . | . | -20 | .
COc1ccc2[nH]c(=O)c(CN(C3CCCCC3)C(c3nnnn3Cc3ccco3)C(C)C)cc2c1 (stereo unspecified) | 20 | -1 | -7 | 0 | 33*
CCC(CO)Oc1cc(NCc2cc(C)cc(C)c2)c2ncn(C(C)C)c2c1 (stereo unspecified) | 3 | -3 | -2 | 55* | .
COC(=O)c1cccc(S(=O)(=O)N2CCOCC2)c1 | ? | 0 | 0 | -6 | -1
O=C(NC1CCCCC1)N(Cc1cnc2ccccn12)c1ccccc1 | . | . | . | -5 | .
O=C(O)CNC(=O)CC1SC(=NN=C2CSC(=O)N2)NC1=O (stereo unspecified) | . | . | . | 95* | .
Cc1cccn2cc(-c3cccc(N)c3)nc12 | . | . | . | 52* | .
CN(C)[C@@H](CNC(=O)C(=O)Nc1ccc(OC(F)(F)F)cc1)c1ccc2c(c1)CCO2 | . | . | . | 8 | .
COC(=O)C1=C(c2ccccc2OCc2ccccc2)C[C@@H]2CC[C@H]1N2C(=O)NCc1ccc(N(C)C)cc1 | 15 | 1 | 8 | 53* | .
O=C(NCCN1CCCC1)c1ccccc1Cl | -3 | -1 | -8 | -12 | -5
Cn1c(NC(=O)Cc2ccccc2)cc(=O)n(C)c1=O | . | . | . | 3 | .
CCOc1ccccc1Nc1nnc(Cc2ccccc2Cl)c(=O)[nH]1 | -1 | -1 | -4 | -8 | 31*
C#CCOCCOCCOCCNc1nc(N2CCN(C(=O)C(Cc3cc4ccccc4[nH]3)n3cc(C(N)C(C)CC)nn3)CC2)nc(N2CCN(C(=O)C(Cc3cc4ccccc4[nH]3)n3cc(C(N)C(C)CC)nn3)CC2)n1 (stereo unspecified) | 100 | 0 | 2 | 43* | 8
CC1CCN(c2ccc(C(=O)Nc3ccc4c(c3)OCO4)cc2[N+](=O)[O-])CC1 | 65 | -1 | 2 | 39* | 7
CCOC(=O)c1c(C)oc2c1C(=O)c1ccccc1C2=O | 2 | -2 | -52 | 23 | 59*
Cc1cc(O)c(C(C)C)cc1N=Cc1cc([N+](=O)[O-])ccc1O | 21 | 2 | -1 | -2 | -2
Cn1cccc1-c1cc(C(=O)NN=Cc2ccccc2Cl)[nH]n1 | . | . | . | 40* | .
Cc1ccc(C)c2sc(NC(=O)CN3C(=O)CCC3=O)nc12 | 0 | -1 | 1 | 1 | -3
SMILES | Mtb betalactam | UGM FP inh | Rv3671c protease | SSB-PriA inh | RecA intein inh
CCOC(=O)C1CCN(c2ccc(S(=O)(=O)C(F)(F)F)cc2[N+](=O)[O-])CC1 | . | . | . | 35* | .
CCOC(=O)N1CCN(C(=O)CSc2nnc(NC(=O)NC(C)(C)C)s2)CC1 | . | . | . | -8 | .
Cc1ccc2sc(N(CCCN(C)C)C(=O)c3ccc(S(=O)(=O)N(C)Cc4ccccc4)cc3)nc2c1C | 100 | -2 | -2 | 38 | 15
CCOc1ccc(CC(=O)Nc2nc(-c3ccccn3)cs2)cc1 | . | . | . | 58* | .
O=S(=O)(c1ccc(Cl)s1)N1CCN(c2ccc(-c3ccccn3)nn2)CC1 | . | . | . | 55* | .
COc1cc(Br)cc2c1Oc1nc(-c3ccccc3)nc(SCc3ccccc3)c1C2 | . | . | . | -2 | .
CCCn1c(=O)[nH]c(=O)c2c1nc(-c1ccccc1OC(F)F)n2CCOC | -21 | -1 | 0 | 5 | 0
O=[N+]([O-])c1cnc(Nc2ccc(S(=O)(=O)Nc3nccs3)cc2)c([N+](=O)[O-])c1 | . | . | . | 38* | .
Cc1cc(C)cc(C(=O)Nc2nnc(N=Cc3ccc(Br)s3)s2)c1 | . | . | . | 71* | .
